{"source": "PubChem BioAssay (EPA / NIEHS)", "note": "Activity calls are given as the source filed them. The calls were made as follows: active = hit-call score of the fitted dose curve at least 0.9, where 1 is the maximum; inactive = score below 0.9.", "data": [{"test": "CCTE_Shafer_MEA_acute_cross_correlation_area: CCTE's Neural Acute Assay for Area of Cross Correlation, Shafer Lab (AID 2284024);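 also: curves fitted for loss of cross-correlation area so actives lower synchrony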", "description": "CCTE_Shafer_MEA_acute assay is conducted using Axion Biosystems 48 well microelectrode array (MEA) plates and Maestro recording system. Each well of the MEA plate contains a grid of 16 microelectrodes embedded in the culture surface. Electrically active cells, such as neurons, can be cultured over the electrodes, and electrical activity in these cells can be recorded extracellularly. The spontaneous firing of neurons is captured from each electrode on a microsecond timescale providing both temporally and spatially precise data. […] The CCTE_Shafer_MEA_acute assay uses primary cultures of rat cortical neurons. As these cultures mature over time, neural networks develop functional activity and form cohesive networks in which electrical activity can be highly coordinated. Baseline 40-minute recordings are made on days post-plating 13 or 15, followed by a secondary 40-minute recording after chemical exposure.CCTE_Shafer_MEA_acute_cross_correlation_area is a component of the CCTE_Shafer_MEA_acute assay. It measures the area under the well-wide pooled inter-electrode cross-correlation of action potential firing (not normalized to auto-correlations) within a window centered around 0 for the phase lag during a recording in a microelectrode array (MEA) using Axion Biosystems Maestro 768 channel amplifier with the AxIS adaptive spike detector. The recordings before and after chemical treatment are used to calculate a percent change in the cross correlation area in each well.Data from the assay component CCTE_Shafer_MEA_acute_cross_correlation_area was analyzed into 1 assay endpoint. This assay endpoint, CCTE_Shafer_MEA_acute_cross_correlation_area, was analyzed in the negative analysis fitting direction relative to DMSO as the negative control and baseline of activity. Using a type of functional reporter, gain or loss-of-signal activity can be used to understand electrical activity.\nSpontaneous activity in the cortical cultures was recorded using an Axion Biosystems Maestro 768 channel amplifier and Axion Integrated Studios (AxIS) v1.8 (or later) software. The amplifier recorded from all channels simultaneously (gain = 1200 x; sampling rate = 12.5 kHz/channel): raw signals were filtered with a Butterworth band-pass filter (300-5000 Hz), which filters out slower local field potentials leaving only fast potentials, i.e., \"spikes\", arising from extracellular currents associated with action potentials (Pine 2006; Wheeler and Nam 2011). On-line spike detection of filtered signals was conducted with the AxIS adaptive spike detector, using a threshold of 8x the root mean squared (rms) noise on each channel. Any electrodes with rms noise levels greater than 5 uV were grounded (e.g., no data were recorded). Once grounded, an electrode was grounded for the duration of the experiment. All recordings were conducted at 37 C. Wells were deemed usable if on the day of the exposure >/= 10 electrodes were active (defined as >/= 5 spikes/min). On DIV 13 or 15, a minimum of three wells from one cortical culture preparation were treated with each compound (0.03-40 uM). Prior to recording baseline activity, each mwMEA plate was placed in the Maestro at 37 C and allowed to sit for 20 min while firing rates stabilized. Baseline activity (40 min) was recorded before the addition of each compound. An additional 40 min of spontaneous activity was recorded in the presence of each compound. Changes in network parameters relative to baseline were assessed following compound treatment.", "values": [{"smiles": "CCC(=O)C(CC(C)N(C)C)(c1ccccc1)c1ccccc1", "note": "(stereo not drawn)", "AC50": "0.062 µM (active)"}, {"smiles": "ClC1(Cl)C2(Cl)C3(Cl)C4(Cl)C(Cl)(Cl)C5(Cl)C3(Cl)C1(Cl)C5(Cl)C24Cl", "note": "(stereo not drawn)", "outcome": "inactive"}, {"smiles": "CCN1CCC2(CC1)COc1cc3c(cc12)N(C(=O)c1ccc(-c2ccc(-c4nnc(C)o4)cc2C)cc1)CC3", "outcome": "inactive"}, {"smiles": "CC(C)(C)c1cc(O)ccc1O", "outcome": "inactive"}, {"smiles": "O=C1C2(Cl)C3(Cl)C4(Cl)C(Cl)(Cl)C5(Cl)C3(Cl)C1(Cl)C5(Cl)C24Cl", "note": "(stereo not drawn)", "outcome": "inactive"}, {"smiles": "COC(=O)Cc1ccccc1", "outcome": "inactive"}, {"smiles": "CC(=O)[O][Hg][c]1ccccc1", "AC50": "0.713 µM (active)"}, {"smiles": "CCCCCCCCc1ccc(O)cc1", "outcome": "inactive"}, {"smiles": "CC(C)(C)CC(C)(C)c1ccc(O)cc1", "outcome": "inactive"}, {"smiles": "CC(=O)OC(c1ccccc1)C(Cl)(Cl)Cl", "note": "(stereo not drawn)", "outcome": "inactive"}, {"smiles": "O=C(O)C(F)(F)C(F)(F)C(F)(F)C(F)(F)C(F)(F)C(F)(F)C(F)(F)C(F)(F)C(F)(F)C(F)(F)F", "outcome": "inactive"}, {"smiles": "CCC(C)(C)c1ccc(O)c(C(C)(C)CC)c1", "outcome": "inactive"}, {"smiles": "C[C@]12CCC(=O)C[C@@H]1CC[C@@H]1[C@@H]2CC[C@]2(C)[C@@H](O)CC[C@@H]12", "outcome": "inactive"}, {"smiles": "O=C(Nc1ccc2[nH]ccc2c1)c1cc2cc(F)ccc2n1Cc1cccc(F)c1", "outcome": "inactive"}, {"smiles": "C=C(C)C(=O)[O][Sn]([CH2]CCC)([CH2]CCC)[CH2]CCC", "AC50": "0.0108 µM (active)"}, {"smiles": "CC(C)(c1ccccc1)c1ccc(O)c(C(C)(C)c2ccccc2)c1", "outcome": "inactive"}, {"smiles": "CCOP(=S)(OCC)SCSP(=S)(OCC)OCC", "outcome": "inactive"}, {"smiles": "CC(C)(OO)c1ccccc1", "outcome": "inactive"}]}]}
